An excerpt weighted towards active compounds, which were near 6.2% of everything screened.
FMDV antiviral – High Throughput Screening for Foot and Mouth Disease Virus Antivirals; FMDV antiviral cell-based qHTS; Potency, µM (top dose mostly 57.9 µM), actives largely listed as inhibitors; hit rate 1.2% among 410,000; calls by dose curve; tested in HEK293T cells; further: read-out not given here; nearly all actives have a fitted effect of over 45% in size
LASV entry inh – qHTS for Inhibitors of binding or entry into cells for Lassa Virus; Lassa virus pseudotype entry inhibition, cell reporter; Potency, µM (doses to about 37.9 µM), most hits filed as inhibitors; hit rate 1.2% among 300,000; AID 540256, 2011; calls by dose curve; tested in HEK293 cells; further: nearly all actives have a fitted effect of over 50% in size
Marburg entry inh – qHTS for inhibitors of binding or entry into cells for Marburg Virus. Marburg virus pseudotyped entry inhibition, cell reporter. hit rate 1.8% among 300,000. Potency, µM (series often up to 37.8 µM), hits mostly inhibitors; calls by dose curve; tested in HEK293 cells
HCMV inh – qHTS Assay for inhibitors of the human cytomegalovirus (HCMV); AID 1259415, 2018; hit rate 4.5% among 410,000; activity change, negative = inhibition, % at 57.5 µM; HFF cells, HCMV-luciferase reporter, 72 h; hits give low values; in the data active means activity change below about -60%; inconclusive means no clear call, values can overlap the other calls; inactive means above about -39%
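Luciferase read-out from HCMV-luciferase-infected HFFs (MOI 1 PFU/cell) 72 h post infection at 37C; compounds added after 16 h cell attachment; activity normalized between buffer-only basal and Salinomycin (10uM) inhibitor controls.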
Large screens that a line does not name were inactive.

COCCN1C(=O)C2=C(C1=O)C1N(C)c3ccccc3[C@@]13C[C@@H](CO)N=C3N2 (some centres not stated)	none (no result: FMDV antiviral, LASV entry inh, HCMV inh)
CCOc1ccc(NC(=O)c2ccccc2NC(=O)CNC2CCCC(C)C2C)cc1 (configuration not stated)	HCMV inh -66 (no result: LASV entry inh, Marburg entry inh)
C=CCn1c(SCC(=O)Nc2ccc(Br)cc2)nc(O)cc1=O	HCMV inh -100 (no result: LASV entry inh, Marburg entry inh)
O=C(O)c1ccc(Nc2nc3c(s2)CCCC3)cc1	FMDV antiviral 10µM, HCMV inh inconclusive (no result: LASV entry inh, Marburg entry inh)
C=C1CC[C@@]2(O)[C@H]3Cc4ccc(O)c5c4[C@@]2(CCN3CC2CC2)[C@H]1O5	none (no result: HCMV inh)
CCCN1C(=O)C(Cc2nc3ccccc3c(=O)n2-c2ccc(OC)cc2)c2cc(C)ccc21 (configuration not stated)	none
COc1cc(/C=N/NC(=O)C(Cc2c[nH]c3ccccc23)NC(=O)OCc2ccccc2)cc([N+](=O)[O-])c1O (configuration not stated)	LASV entry inh 6.3µM
CCCCN(C=O)c1c(CC)nc2ccc(C(=O)NCCOc3ccc(OC)cc3)cn12	none (no result: LASV entry inh, Marburg entry inh)
O=C(NCCc1ccc(Cl)cc1)C1CCN(S(=O)(=O)c2ccc3[nH]ccc3c2)CC1	none (no result: Marburg entry inh)
Clc1cccc(N/N=C/c2ccc(N3CCOCC3)s2)c1	FMDV antiviral inconclusive, HCMV inh -82.6
CCn1c(C(=O)NCc2cccc(Br)c2)cc2oc3ccccc3c21	Marburg entry inh inconclusive, HCMV inh -81.7 (no result: LASV entry inh)
O=C(COc1ccc(Cl)cc1Cl)Nc1ccc(C(=O)Nc2ccccc2C(=O)O)cc1	none (no result: LASV entry inh, Marburg entry inh)
Cc1[nH]c2ccccc2c1C(=O)CSc1nc2ncc(Cl)cc2[nH]1	LASV entry inh inconclusive, HCMV inh -62
NC(COCc1ccccc1)c1csc(NC(=O)Nc2cccc(C(F)(F)F)c2)n1 (configuration not stated)	HCMV inh -100 (no result: LASV entry inh, Marburg entry inh)
CCCCC(=O)NC(c1ccccc1Cl)c1ccc2cccnc2c1O (configuration not stated)	HCMV inh -96 (no result: LASV entry inh, Marburg entry inh)
Cc1ccc(C)c(NC(=O)c2ccc3c(c2)N(Cc2ccc(F)cc2)C(=O)CS3=O)c1 (configuration not stated)	LASV entry inh inconclusive, Marburg entry inh 2.59µM, HCMV inh inconclusive
COC(=O)c1cc2sc(Cl)cc2n1Cc1c(C)cc(C)cc1C	none (no result: LASV entry inh)
N=c1c(C(=O)NCc2ccccc2)cc2c(=O)n3ccccc3nc2n1CCCN1CCOCC1	Marburg entry inh inconclusive
CCCCn1c(NCc2ccccc2O)nc2ccccc21	none (no result: LASV entry inh, Marburg entry inh)
CCN1CCN(c2cc(C)c3cc(NC(=S)N4CCCC(C)C4)ccc3n2)CC1 (configuration not stated)	LASV entry inh inconclusive, Marburg entry inh 7.94µM, HCMV inh -71.2
O=C(c1ccccc1)N1CCN(CCc2ccccn2)CC1	none
O=C(NCCc1ccccc1)c1cc2ccccc2oc1=O	HCMV inh -103 (no result: LASV entry inh, Marburg entry inh)
C[C@@H]1CCC(=O)N(CC[C@H](Oc2ccccc2)c2ccccc2)CC1	HCMV inh -64.5 (no result: LASV entry inh, Marburg entry inh)
Cc1cc2cc(C(c3nnnn3CC3CCCO3)N3CCCc4ccccc43)c(=O)[nH]c2cc1C (configuration not stated)	LASV entry inh inconclusive, Marburg entry inh inconclusive
CN(C)CCCNC(=S)NCC(c1ccc(Cl)cc1Cl)c1c[nH]c2ccccc12 (configuration not stated)	LASV entry inh 10µM, Marburg entry inh inconclusive, HCMV inh inconclusive
CCOC(=O)c1cc(-c2ccc(OC)c(S(=O)(=O)NC3CCCCC3)c2)on1	HCMV inh -69.5 (no result: Marburg entry inh)
O=C(Nc1ccccc1)Nc1ncc([N+](=O)[O-])s1	FMDV antiviral 10µM, LASV entry inh 7.1µM, Marburg entry inh inconclusive, HCMV inh -98
CC(C)OC(=O)C1CC(C)(O)C(=O)C(C(=O)OC(C)C)C1c1ccc([N+](=O)[O-])cc1 (configuration not stated)	FMDV antiviral inconclusive, Marburg entry inh inconclusive, HCMV inh -64
COc1ccccc1Oc1cn[nH]c1-c1ccc(O)cc1O	HCMV inh -66 (no result: LASV entry inh, Marburg entry inh)
O=C(NCc1ccco1)c1ccc(N2CCOCC2)c([N+](=O)[O-])c1	LASV entry inh inconclusive, HCMV inh inconclusive
CCOc1ccc(CNC(=O)c2ccc3c(c2)N(Cc2ccccc2)CCS3)cc1	Marburg entry inh inconclusive (no result: LASV entry inh)
COc1ccc(S(=O)(=O)NCc2ccco2)c2ccccc12	HCMV inh -66 (no result: FMDV antiviral)
CC12CCCCCC3=CC(=O)C=C[C@]31OCC2 (some centres not stated)	none (no result: FMDV antiviral, LASV entry inh, Marburg entry inh)
Cc1ccc(/C=N/n2c(=O)c(C(C)(C)C)nn3cnnc23)cc1	none
CCOc1ccc(CNS(=O)(=O)c2ccc3[nH]c4c(c3c2)CCCC4)cc1OC	none (no result: Marburg entry inh)
Cc1nc(N)c(C#N)c(-c2cccnc2)c1C	HCMV inh -70
CCN(CC)c1ccc(NC(=O)c2cc(OC)cc(OC)c2)c(C)c1	LASV entry inh inconclusive, Marburg entry inh inconclusive, HCMV inh -85.2
Clc1ccccc1-c1nnc(SCc2nc(-c3ccccc3)no2)n1-c1ccccc1	FMDV antiviral 25µM, LASV entry inh inconclusive, Marburg entry inh inconclusive, HCMV inh inconclusive
COCCCn1cc(CN2CC(N3CCN(C)CC3)CS2(=O)=O)nn1 (configuration not stated)	none (no result: LASV entry inh, Marburg entry inh)
Oc1c(C(c2ccccc2Cl)N2CCCC2)ccc2cccnc12 (configuration not stated)	FMDV antiviral inconclusive (no result: LASV entry inh, Marburg entry inh)
COCC(C)n1c(C)cc(C(=O)CSc2ncccn2)c1C (configuration not stated)	none
Cn1nnnc1Sc1ncnc2scc(-c3ccccc3C(F)(F)F)c12	FMDV antiviral inconclusive, HCMV inh -83 (no result: LASV entry inh, Marburg entry inh)
O=C(Nc1cccc(C(=O)Nc2ccc(S(=O)(=O)O)c3cc(S(=O)(=O)O)cc(S(=O)(=O)O)c23)c1)Nc1cccc(C(=O)Nc2ccc(S(=O)(=O)O)c3cc(S(=O)(=O)O)cc(S(=O)(=O)O)c23)c1	LASV entry inh inconclusive, Marburg entry inh inconclusive (no result: HCMV inh)
CN1OC(C)(CC(=O)NCc2ccccc2)N=C1c1ccccc1 (configuration not stated)	none (no result: FMDV antiviral, LASV entry inh, Marburg entry inh)
c1ccc2c(c1)[nH]c1c(N3CCOCC3)ncnc12	none (no result: FMDV antiviral)
CCOC(=O)[C@]12CCCC=C1N(Cc1ccco1)C(=O)[C@H](CC(=O)N1CCSCC1)C2	HCMV inh -82 (no result: LASV entry inh, Marburg entry inh)
C=CCNC(=O)C(=O)Nc1ccc2c(c1)N(S(=O)(=O)c1cccs1)CCC2	LASV entry inh 8.9µM, Marburg entry inh inconclusive
CCc1cccc(NC(=O)Cn2c(=O)ccc3cc(S(=O)(=O)N4CCC(C)CC4)ccc32)c1	LASV entry inh inconclusive (no result: Marburg entry inh)
Cc1sc2nc(CN3CCCCC3)nc(Nc3ccc4c(c3)OCCO4)c2c1C	HCMV inh -62
CC(C(=O)NC(C)(C)C)n1c(C(c2ccccc2)c2ccccc2)nc2ccccc21 (configuration not stated)	none (no result: LASV entry inh, Marburg entry inh)
O=[N+]([O-])c1cccc(Cl)c1N1CCOCC1	none
CCOc1ccccc1CNC(=O)CCC(=O)N1CCSc2ccccc21	HCMV inh -75 (no result: Marburg entry inh)
CCCCCn1c(-c2ccco2)nc2nc3ccccc3nc21	Marburg entry inh 11µM
O=C(/C=C/c1ccccc1)CC(O)(c1ccccc1)C(F)(F)F (configuration not stated)	LASV entry inh inconclusive, Marburg entry inh inconclusive, HCMV inh -102 (no result: FMDV antiviral)
O=C(COC(=O)CC(c1ccccc1)c1ccccc1)NCc1ccc(Cl)cc1	FMDV antiviral 35.5µM, LASV entry inh inconclusive, Marburg entry inh inconclusive
CCOC(=O)c1c(-c2ccccc2)nc2ccccn12	LASV entry inh inconclusive, HCMV inh -63

Screens (PubChem)
